# The supplement of paper PMC6555819
# Legend:
# Test in all cases: PBM binding z-score (relative to random genomic background probes); higher = stronger binding; sequences stand for … in GC…GCGATTGACAGCGTAGAATGAAGG
# [1] = system: FXR:RXRa (NR concentration 270 nM, RXRa partner concentration 90 nM)
# Method in brief: (§1)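 For binding z-scores, the reference was random background probes on custom Agilent 4×180K protein-binding microarrays. These arrays were incubated 1 h with ligand-free nuclear receptor dimers in PBS pH 7.4, 2% milk, 0.02% Triton X-100, 1 mM DTT, 0.2 mg/mL BSA and 0.4 mg/ml salmon testes DNA. Fluorescence was scanned after antibody detection of each partner (one per run) and regression-normalized.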
# [2] = system: LXRa:RXRa (NR concentration 270 nM, RXRa partner concentration 90 nM)
# Method in brief: as §1
# [3] = system: LXRa homodimer (NR concentration 270 nM)
# Method in brief: as §1
# [4] = system: LXRb:RXRa (NR concentration 270 nM, RXRa partner concentration 90 nM)
# Method in brief: as §1
# [5] = system: LXRb homodimer (NR concentration 270 nM)
# Method in brief: as §1
# [6] = system: PPARa:RXRa (NR concentration 270 nM, RXRa partner concentration 90 nM)
# Method in brief: as §1
# [7] = system: PPARg:RXRa (NR concentration 180 nM, RXRa partner concentration 90 nM)
# Method in brief: as §1
# [8] = system: PPARg:RXRa 270nM:90nM, anti-RXR (NR concentration 270 nM, RXRa partner concentration 90 nM)
# Method in brief: as §1
# [9] = system: PPARg:RXRa 30nM:10nM, anti-RXR (NR concentration 30 nM, RXRa partner concentration 10 nM)
# Method in brief: as §1
# [10] = system: PPARg:RXRa 90nM:30nM, anti-RXR (NR concentration 90 nM, RXRa partner concentration 30 nM)
# Method in brief: as §1
# [11] = system: PPARg:RXRa DBDmut IVT, anti-RXR (DBD mutation: RXRa K156A/R161A, NR concentration 270 nM, RXRa partner concentration 90 nM)
# Method in brief: as §1
# [12] = system: PPARg:RXRa IVT, anti-PPARg (NR concentration 270 nM, RXRa partner concentration 90 nM)
# Method in brief: as §1
# [13] = system: PPARg DBDmut:RXRa IVT, anti-PPARg (DBD mutation: PPARg1 K132A/R137A, NR concentration 270 nM, RXRa partner concentration 90 nM)
# Method in brief: as §1
# [14] = system: PPARg DBDmut IVT, anti-PPARg (DBD mutation: PPARg1 K132A/R137A, NR concentration 270 nM)
# Method in brief: as §1
# [15] = system: PPARg homodimer (NR concentration 180 nM)
# Method in brief: as §1
# [16] = system: PXR:RXRa (NR concentration 270 nM, RXRa partner concentration 90 nM)
# Method in brief: as §1
# [17] = system: PXR homodimer (NR concentration 270 nM)
# Method in brief: as §1
# [18] = system: RARa:RXR (NR concentration 270 nM, RXRa partner concentration 90 nM)
# Method in brief: as §1
# [19] = system: RARa homodimer (NR concentration 270 nM)
# Method in brief: as §1
# [20] = system: RARb:RXRa (NR concentration 270 nM, RXRa partner concentration 90 nM)
# Method in brief: as §1
Sequence,PBM binding z-score [1],PBM binding z-score [2],PBM binding z-score [3],PBM binding z-score [4],PBM binding z-score [5],PBM binding z-score [6],PBM binding z-score [7],PBM binding z-score [8],PBM binding z-score [9],PBM binding z-score [10],PBM binding z-score [11],PBM binding z-score [12],PBM binding z-score [13],PBM binding z-score [14],PBM binding z-score [15],PBM binding z-score [16],PBM binding z-score [17],PBM binding z-score [18],PBM binding z-score [19],PBM binding z-score [20]
CGTCAAAGTTCAACTAAGATAACGTAAAGCACGC,6.92,6.3,4.03,4.14,2.68,5,4.94,5.19,2.56,4.27,0.308,2.03,1.72,2.53,4.35,4.78,3.71,4.27,2.93,5.08
CGTCCAAGGTCAAGGTCAGTGCAAGAGACTCGAA,7.47,5.77,1.19,4.77,0.528,5.84,6.07,6.18,2.4,5.09,3.72,4.78,-0.258,-0.287,3.45,5.43,2.22,5.21,1.13,5.62
ATATGTAGGTTAAGGGTCATTAAGGTTGGTTCGC,5.05,4.87,2.72,4.3,0.865,6.59,11.6,9.59,10.3,10.7,7.35,7.81,2.09,1.17,3.24,4.92,3.59,5.16,2.38,3.74
CGTCCAAGGTCAGAGATGTCAGTGAATGCCGAGT,4.67,2.73,0.142,1.82,-0.161,3.59,2.24,2.19,0.132,1.04,2.09,2.19,-0.242,-0.744,0.984,2.43,1,2.65,0.429,4.54
ACAGACAGGTGAGTGACGGTAACTCAGCTGGACG,-0.187,-0.0958,-0.572,-0.393,-0.746,-0.129,0.633,0.0382,-0.358,-0.388,0.522,0.563,0.246,0.557,-0.526,-0.527,-0.705,-0.525,-0.487,0.377
ATCTCTAGGTAAGACTCAGTTCAGCGAAGAACGC,0.373,0.369,0.471,0.111,0.684,0.278,0.231,0.241,0.0173,0.278,1.67,1.01,0.389,0.673,0.96,0.943,1.37,0.477,1.01,0.277
TTTTGTAGATCAATAGAGGTTAAGAAAGTGCGCT,0.883,3.94,1.12,1.9,0.26,2.02,0.38,1.37,1.13,1.41,1.22,1.99,1.51,1.54,1.32,3.37,0.915,2.2,1.45,1.15
GCAGACAAGTGAAACGCAGGTAACTCAGGGTGGC,-0.375,-0.79,-0.665,-0.901,-1.26,-0.28,0.44,-0.661,-0.558,-0.468,-0.601,-0.398,-0.525,-1.2,-0.82,-0.683,-0.723,-0.207,-0.732,-1.75
CTCGAAAGGTCGGATGAGGTGAGTATACGGATAA,2.61,2.09,0.0368,1.69,-0.334,3.17,1.02,1.66,0.432,0.958,0.154,0.983,0.973,-0.0346,0.968,3.55,-0.0327,2.62,0.562,3.32
ACTATTAGTAGACTTAGGGCAACCGATACGACGC,-0.142,-0.0337,0.0948,-0.377,0.454,-0.25,1.13,0.419,0.331,0.394,0.187,0.601,0.838,1.02,0.603,0.0648,0.218,0.0539,0.917,0.609
CCTTACGGGTCAAGTTTATAGCACGGGTGGTACG,6.15,4.11,0.444,3.48,0.604,5.14,4.2,4.22,1.91,3.06,2.03,3.32,1.11,-0.333,4.02,3.89,0.698,4.34,1.46,4.19
TATACAGGGACAAAGGCCAGAGTACGAATGTCGA,0.545,0.102,0.279,-0.249,0.97,1.19,2.9,3.98,2.12,3.3,-0.141,1.3,0.681,0.636,0.776,0.0293,0.479,0.273,0.492,1.54
TCTAGTTTGTCACGGAGGTCACACACGACGGGTA,3.46,3.54,2.3,3.26,1.43,3.88,2.25,3.52,3.81,3.66,1.88,3.07,0.895,1.64,2.96,4.44,1.91,4.55,1.86,3.54
AGAATGAGGTTATACGTGGATCAGGGAAGAAAGT,2.49,2.03,0.117,1.91,0.299,3.25,1.82,2.19,0.672,1.49,3.62,2.12,1.26,0.938,1.69,1.17,0.993,1.89,0.612,1.55
